Results on 23 molecules are retold here after PubChem BioAssay AID463173 (ICCB-Longwood Screening Facility, Harvard Medical School, 2010).

About 1,700 (3.3%) of roughly 52,000 compounds were called active. No stated cut-off is given here; in the data, active means survival mostly below about 52% (no sharp cut-off); inactive means mostly above about 56%. For the sample, actives were picked, then their nearest neighbours and some compounds at random.

In this test the test system is Wild type. Put plainly: growth inhibition of S. aureus wild type versus tarO mutant, primary screen, teichoic acid synthesis inhibitors, RN4220, OD600 (AID 463173). The note with it: S. aureus RN4220 wild type/DeltatarO growth, OD600, 18 h, hits give low values, screened at 18.75 µg/mL (by protocol).
As to `CCc1ccc(NC(=O)CN2C(=O)c3ccccc3Sc3ccc(C(=O)N4CCCC4)cc32)cc1`, the survival was 82% (inactive). Regarding `Cc1ccc(NC(=O)c2cc(-c3ccc4c(c3)OCO4)on2)cc1`, the survival was 105% (inactive). Then `CCCN1C(=O)c2ccccc2CC1(C)C(=O)NC1CCCCC1` (stereo not drawn), with 85% (inactive); and `Cc1ccc(-c2nc(CS(=O)CC(=O)NCc3ccccc3Cl)c(C)o2)cc1` (stereo not drawn), with 72% (inactive).

Regarding `Cc1cccc(-c2nc(CCNC(=O)c3ccco3)cs2)c1`, the survival was -6% (active). The same measure for `Cc1nn(C)c(C)c1NC(=O)CSc1nccc(-c2ccc(Cl)cc2)n1`: 100% (inactive); for `Cc1ccc(C)c(NC(=O)CSc2nc(-c3ccccc3)c(C#N)c(=O)[nH]2)c1`: 113% (inactive); for `COc1ccc(OC)c(Nc2nc3ccccc3n3c(C)nnc23)c1`: 83% (inactive). Then `CN1CCN(c2ncc3c(n2)CCN(Cc2cc(Br)cs2)C3)CC1`, with 129% (inactive). Then `CCCCc1c(C)nc2c(-c3ccc(OC)cc3)c(C)[nH]n2c1=O`, with 12% (active).

As to `Cc1nc2c(C(=O)N(C)Cc3ccccc3)c[nH]n2c(=O)c1Cc1ccc(Cl)cc1`, the survival was 94% (inactive).

As to `CC1CCCCN1CCCNC(=O)c1ccc2c(c1)sc1nc(-c3ccc(F)cc3)cn12` (stereo not drawn), the survival was 26% (inactive).

On to `C=CCc1ccccc1OCC(O)CN1CCN(c2ccccc2)CC1` (stereo not drawn), for which the survival is 54% (inactive). Then `CCOC(=O)CCc1c(C)nc2cc(-c3cc(OC)cc(OC)c3)[nH]n2c1=O`, with 74% (inactive); and `COc1ccc(-n2ccnc(NCc3ccccc3OC)c2=O)cc1`, with 85% (inactive). Then `COc1ccc(-n2c(-c3ccc(F)cc3)cn3c4c(=O)n(C)c(=O)n(C)c4nc23)cc1`, with 63% (inactive); and `CCOC(=O)c1cnc2c(ccc3ccccc32)c1Nc1ccc(OC)c(OC)c1`, with 5% (active); and `CCCc1ccc(OCC(=O)Nc2sc3c(c2C(=O)OC)CCCCC3)cc1`, with 43% (inactive). `COc1ccccc1CNC(=O)CCC1N=C2c3ccccc3N=C(SCc3ccc(Cl)cc3)N2C1=O` (stereo not drawn): the survival was 0% (active). On to `CCc1ccc(-c2cc(C)no2)cc1S(=O)(=O)Nc1ccc(Cl)cn1`, for which the survival is -1% (active). Then `Cc1ccccc1Cn1cc(CCC(=O)NC(C)c2ccccc2)c2ccccc21` (stereo not drawn), with 84% (inactive); and `C#CC(C)(CC)NC(=O)Cn1nnc(-c2ccc(OCc3ccccc3C)cc2)n1` (stereo not drawn), with 143% (inactive).

Regarding `O=[N+]([O-])c1cc(-c2nc(-c3ccccc3)no2)ccc1NCC1CCCO1` (stereo not drawn), the survival is 86% (inactive).
